41 compounds from PubChem BioAssay (NCATS) can be followed below.

For some assays here: Potency and affinity values are given separately. Calls of active or inactive are those of the source. Peptide text beside a SMILES is read from it.

For experiment [1] the following is noted: Ebola virus entry assay, ratio channel.
For experiment [2] the following is noted: Ebola virus entry assay, green channel fluorescence.
For experiment [3] the following is noted: Ebola virus entry assay, reporter ratio channel; AC50: Channel type: primary unless noted; outcome: Channel type: primary unless noted.
For experiment [4] the following is noted: Ebola virus entry assay, blue channel (ratio component).
Experiment [5] is described as follows: Immunotoxin (SS1P) sensitization/mitigation study. Vehicle arm (DMEM) (AID 1159513). Note: potency is the fitted concentration of half-maximal effect. The conditions noted are these: cell viability with vehicle (DMEM); series mostly up to 46.1 µM.
The conditions of experiment [6]: Ebola virus entry assay, blue channel fluorescence.
The conditions of experiment [7]: Ebola virus entry cell assay, ratio channel.

Take `Cc1ccsc1/C=C/C1=NCCCN1C`: the result in experiment [1], in experiment [2], in experiment [3] and in experiment [4] was inactive.

Take `CC(=O)N/N=C/c1ccc([N+](=O)[O-])o1`: the outcome in experiment [1], in experiment [2], in experiment [3] and in experiment [4] was inactive.

As for `S=c1nc[nH]c2nc[nH]c12`, the Potency in experiment [5] is 605 nM (active).

In the case of `O=P1(N(CCCl)CCCl)NCCCO1` (stereo not given), in experiment [5], the Potency entry was “inactive”.

Regarding `COc1cc(/C=C/C(N)=O)cc(OC)c1OC`, the call in experiment [2], in experiment [3] and in experiment [4] was inactive.

In the case of `CCC(=O)c1c(O)cc(O)cc1O`, the call in experiment [2], in experiment [3] and in experiment [4] was inactive.

As to `CCCCCCCCCC(=O)O[C@H]1CC[C@H]2[C@@H]3CCC4=CC(=O)CC[C@@H]4[C@H]3CC[C@]12C`, the compound was classed as inactive in experiment [2], in experiment [3] and in experiment [4].

For `CCNC(=O)[C@@H]1CCCN1C(=O)[C@H](CCCN=C(N)N)NC(=O)[C@H](CC(C)C)NC(=O)CNC(=O)[C@H](Cc1ccc(O)cc1)NC(=O)[C@H](CO)NC(=O)[C@H](Cc1c[nH]c2ccccc12)NC(=O)[C@H](Cc1cnc[nH]1)NC(=O)[C@@H]1CCC(=O)N1` (HELM PEPTIDE1{[Glp].H.W.S.Y.G.L.R.P.[CCN[*:1]]}$$$$V2.0), the result in experiment [2], in experiment [3] and in experiment [4] was inactive.

As to `C[C@@H]1CN(c2c(F)c(F)c3c(=O)c(C(=O)O)cn(C4CC4)c3c2F)C[C@H](C)N1`, the result in experiment [2], in experiment [3] and in experiment [4] was inactive.

On to `CC(C)(Sc1cc(C(C)(C)C)c(O)c(C(C)(C)C)c1)Sc1cc(C(C)(C)C)c(O)c(C(C)(C)C)c1`, for which the compound was called inactive in experiment [2], in experiment [3] and in experiment [4].

On to `O=C1CC(c2ccc(Cl)cc2)CC(=O)N1`, for which the compound was classed as inactive in experiment [2], in experiment [3] and in experiment [4].

`COC(=O)c1ccc(NC(C)=O)cc1OC`: the outcome in experiment [2], in experiment [3] and in experiment [4] was inactive.

Turning to `Cc1ccccc1N1CCN(CCc2nnc3n2CCCC3)CC1`, the result in experiment [2], in experiment [3] and in experiment [4] was inactive.

As for `CCCN1CCCC[C@H]1C(=O)Nc1c(C)cccc1C`, the compound was called inactive in experiment [2], in experiment [3] and in experiment [4].

Consider `CN1CCC(O)(c2ccc(F)cc2)C(C(=O)c2ccc(F)cc2)C1` (stereo not given), for which the compound was called inactive in experiment [2], in experiment [3] and in experiment [4].

Consider `O=C(O)c1ccccc1OP(=O)(O)O`, for which the compound was classed as inactive in experiment [2], in experiment [3] and in experiment [4].

On to `CCCC(=O)OCOC(=O)C1=C(C)NC(C)=C(C(=O)OC)C1c1cccc(Cl)c1Cl` (stereo not given), for which the result in experiment [2], in experiment [3] and in experiment [4] was inactive.

As to `C[C@]12CCC(=O)C=C1CC[C@@H]1[C@@H]2[C@@H](O)C[C@@]2(C)[C@H]1CC[C@]2(O)C(=O)COC(=O)CCC(=O)O`, the compound was classed as inactive in experiment [2], in experiment [3] and in experiment [4].

Turning to `CCCc1c(OCCCCc2nn[nH]n2)ccc(C(C)=O)c1O`, the outcome in experiment [2], in experiment [3] and in experiment [4] was inactive.

Regarding `Cc1nc2ccc(CN(C)c3ccc(C(=O)N[C@@H](CCC(=O)O)C(=O)O)s3)cc2c(=O)[nH]1`, the compound was called inactive in experiment [2], in experiment [3] and in experiment [4].

Turning to `COc1cc(C=O)ccc1O`, the result in experiment [2], in experiment [3] and in experiment [4] was inactive.

For `CC1(C)S[C@@H]2[C@H](NC(=O)C(c3ccccc3)S(=O)(=O)O)C(=O)N2[C@H]1C(=O)O` (stereo not given in full), the call in experiment [2], in experiment [3] and in experiment [4] was inactive.

As for `COc1ccc(C(=O)CC(=O)c2ccc(C(C)(C)C)cc2)cc1`, the compound was called inactive in experiment [2], in experiment [3] and in experiment [4].

Consider `C[N+]1(C)[C@@H]2CC(OC(=O)[C@H](CO)c3ccccc3)C[C@H]1[C@@H]1O[C@@H]12` (stereo not given in full), for which the outcome in experiment [2], in experiment [3] and in experiment [4] was inactive.

For the compound `CC(=O)c1ccc(OCC(=O)N2CCCCC2)cc1`, the outcome in experiment [2], in experiment [3] and in experiment [4] was inactive.

`COc1cccc([C@@]2(O)CCCC[C@@H]2CN(C)C)c1`: the result in experiment [2], in experiment [3] and in experiment [4] was inactive.

Turning to `Cc1cc(C)nc(NS(=O)(=O)c2ccc(N)cc2)n1`, the result in experiment [2], in experiment [3] and in experiment [4] was inactive.

Regarding `O=C(O)/C=C(\CC(=O)O)C(=O)O`, the result in experiment [2], in experiment [3] and in experiment [4] was inactive.

Consider `CNNCc1ccc(C(=O)NC(C)C)cc1`, for which the outcome in experiment [2], in experiment [6], in experiment [3], in experiment [4] and in experiment [7] was inactive.

In the case of `Nc1ccccc1`, the compound was called inactive in experiment [2], in experiment [3] and in experiment [4].

Take `Oc1ccc(Cl)c2cccnc12`: the outcome in experiment [2], in experiment [3] and in experiment [4] was inactive.

For the compound `Nc1cc(=O)[nH]c(N)n1`, the outcome in experiment [2], in experiment [3] and in experiment [4] was inactive.

For the compound `CC(C)C(=O)Nc1cccc(C(F)(F)F)c1`, the compound was called inactive in experiment [2], in experiment [3] and in experiment [4].

Regarding `COc1ccnc(CS(=O)c2nc3ccc(OC(F)F)cc3[nH]2)c1OC` (stereo not given), the result in experiment [2], in experiment [3] and in experiment [4] was inactive.

For `O=C(O)CCCC[P+](c1ccccc1)(c1ccccc1)c1ccccc1`, the call in experiment [2], in experiment [3] and in experiment [4] was inactive.

For the compound `OCc1ccc(Cl)cc1Cl`, the outcome in experiment [2], in experiment [3] and in experiment [4] was inactive.

For the compound `COC(=O)C1=C(C)NC(C)=C(C(=O)OCC(C)=O)C1c1ccccc1[N+](=O)[O-]` (stereo not given), the compound was classed as inactive in experiment [2], in experiment [3] and in experiment [4].

For the compound `O=C(NCCO[N+](=O)[O-])c1cccnc1`, the result in experiment [2], in experiment [3] and in experiment [4] was inactive.

`Cc1c(C(=O)O)c(O)cc2c1C(=O)c1c(O)c([C@@H]3O[C@H](CO)[C@@H](O)[C@H](O)[C@H]3O)c(O)c(O)c1C2=O`: the compound was called inactive in experiment [2], in experiment [3] and in experiment [4].

Turning to `CCCCCCCCCCCCCCCC(=O)OC(C)C`, the outcome in experiment [2], in experiment [3] and in experiment [4] was inactive.

For the compound `CN/C(=C\[N+](=O)[O-])NCCSCc1csc(CN(C)C)n1`, the outcome in experiment [2], in experiment [6], in experiment [3], in experiment [4] and in experiment [7] was inactive.
